Compounds without any hit were thinned out: in the full panel of roughly 83,000, 20% have a hit.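 For each line, cells grew in 96-well plates with the test compound present at a single concentration for 48 hours.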 A number with no mark means an inactive call. Activity calls are given as the source filed them.

For the experiment, the system named is RPMI-8226 leukemia. As to the kind of experiment: NCI-60 one-dose screen, 48 h (100 = growth as untreated, 0 = no growth, -100 = all killed). Particulars: 10 µM unless noted. Here is the method:
Growth inhibition of the RPMI-8226 human tumor cell line is measured as a screen for anti-cancer activity. Cells are grown in 96 well plates and exposed to the test compound for 48 hours. Compounds are tested at a single concentration, which is 10^-5 M for most compounds. The reported endpoint is percent growth (GI% or GIPRCNT), where numbers from 0 - 100% represent growth inhibition, and numbers from -100% - 0 represent cell death. For example, a value of 40 represents 60% growth inhibition. A value of 0 means no net growth occurred over the course of the experiment. A value of -40 indicates 40% of cells at the beginning of the experiment died by the end of the experiment. A value of -100 means all cells are dead at the end of the experiment.
NCI-60 Human Tumor Cell Lines Screen was performed using the standard one-dose NCI protocol, which is described in more detail at https://dtp.cancer.gov/discovery_development/nci-60/default.htm.
Compounds with GIPRCNT values below 10 were considered active. Activity score was based on GIPRCNT using the following formula: […]
Score is 0 for GIPRCNT values of 100 or above, 50 for GIPRCNT values of 0, and 100 for GIPRCNT values of -100.
`Nc1ccc(C(OC(=O)c2cc3ccccc3c(Cc3c(O)c(C(=O)OC(c4ccc(N)cc4)(c4ccc(N)cc4)c4ccc(N)cc4)cc4ccccc34)c2O)(c2ccc(N)cc2)c2ccc(N)cc2)cc1`: the growth was 2.08% (active). With `COc1ccc(CCN2COc3c([C@@H](C)CCC=C(C)C)ccc(C)c3C2)cc1OC`, the growth is 28.5%.

In the case of `CC1C2CCC(C2)C1COCCOCCO` (stereo not given), the growth is 108%. For the compound `CCc1oc2ccccc2c1C(=O)c1cc(I)c(O)c(I)c1`, the growth was 55.2%. Take `Clc1cc(Br)ccc1-c1ccc(CNCC2CCNCC2)o1`: the growth is 43.8%. In the case of `COc1ccc(NC(=O)/C=C/c2ccc(Cl)c(Cl)c2)cn1`, the growth was 49.7%.

On to `CCCCCCCCCCCCCCCCOc1ccc(S(=O)(=O)N(C)C)cc1[N+](=O)[O-]`, for which the growth is 107%. For `CCCCCCCCNC(C)C(O)c1ccc(SC(C)C)cc1` (stereo not given), the growth was 14.8%.

For `N=C(N)c1ccc(-c2ccc(-c3cc(Cl)cc(Cl)c3)o2)nc1`, the growth was -45.2% (active). Turning to `COc1ccc(-c2nc(-c3cc(OC)cc(OC)c3)[nH]c2-c2ccc(OC)cc2)cc1`, the growth was -11.6% (active). For the compound `C=C1NC(=O)C(C(C)CC)NC(=O)C2CSCC(NC(=O)CCC(=O)O)C(=O)NC(Cc3ccccc3)C(=O)NC(C)C(=O)NC(CC(C)CC)C(=O)NC(C(=O)NC(Cc3ccccc3)C(=O)N3CCCC3C(=O)N2)C(C)OC(=O)C(CO)NC(=O)C(C(O)COC)N(C)C(=O)C(C(C)C)NC(=O)C(CC(C)CC)NC1=O` (stereo not given), the growth is 25.3% [6 µM].

For `O=C(N=Nc1c(Cl)c(O)c2ccccc2c1O)C(=O)Nc1cccc(C(F)(F)F)c1`, the growth is 76.9%. For `O=C(/C=C/c1cn(-c2ccccc2)nc1-c1cccc(Nc2ccnc3cc(Cl)ccc23)c1)c1ccc2c(c1)OCO2`, the growth is 59.2%. Regarding `COc1ccc(-c2nsc3c2NC(=O)CC3c2cccc(F)c2)cc1` (stereo not given), the growth is 47.1%. For `COC1CC(N)C2OC(c3ccccc3)OCC2O1` (stereo not given), the growth was 92.8%. As for `OC(c1cc(-c2ccc(C(F)(F)F)cc2)nc(-c2ccc(C(F)(F)F)cc2)c1)C1CCCCN1` (stereo not given), the growth was -48.4% (active). `C#CC[C@@H]1C[C@]2(C)[C@H]3CC=C4[C@H]5[C@@H](C)[C@H](C)CC[C@]5(C(=O)NCCCN5CCN(CCCN)CC5)CC[C@@]4(C)[C@]3(C)CC[C@H]2C(C)(C)[C@H]1OC(C)=O`: the growth was -52.1% (active). Consider `O=C(Nc1ccc(Oc2ccc(Nc3nc4ccccc4s3)cc2)cc1)Nc1ccc(Cl)c(C(F)(F)F)c1`, for which the growth is -19.5% (active).

With `COc1cc2c(cc1OCCCOc1cc3c(cc1OC)C(=O)N1CCC[C@H]1C=N3)C=CC(C)(C)O2`, the growth was 48%. For `CCOC(CN1CCN(CC(C)C(=O)c2ccccc2)CC1)c1ccccc1` (stereo not given), the growth was 88.8%. With `O=C(CS)OCC(COC(=O)CS)(COC(=O)CS)COC(=O)CS`, the growth was 90.6%. The result for `CC(C)(C)CC(C)(C)NCc1cc(C(C)(C)C)cc(CNC(C)(C)CC(C)(C)C)c1O` reads 8.02% (active). On to `CCc1ccc2c(c1)N(CCO)C1=C(C(=O)OC1)C2c1cccc(Br)c1` (stereo not given), for which the growth is 24.7%. On to `Fc1ccc(-c2ccnc3nc(-c4ccncc4)nn23)cc1`, for which the growth was 98.5%. Take `C#CC[C@@H]1C[C@]2(C)[C@H]3CC=C4[C@H]5[C@@H](C)[C@H](C)CC[C@]5(C(=O)NCCCCCCCCN)CC[C@@]4(C)[C@]3(C)CC[C@H]2C(C)(C)[C@H]1OC(C)=O`: the growth was -45.8% (active). In the case of `COC(=O)c1ccc(NC(N)=NCCC(C)(C)c2ccc(C(F)(F)F)cc2)nc1`, the growth was -48.8% (active). The result for `COc1cccc(NC(=O)c2c(-c3ccccc3)c(-c3ccccc3)n[nH]c2=O)c1` reads 86.1%. For `COc1ccc(C2C3=C(COC3=O)N(CCO)c3cc(OC)c(OC)cc32)cc1` (stereo not given), the growth was 96.1%. The result for `CN(C)CCOc1nc2c3cccnc3cc(-c3cccc(Cl)c3)c2c2ncccc12` reads -21.6% (active); that for `Cc1cc(C)c2c(NC(=O)Nc3ccc(Cl)c(Cl)c3)n[nH]c2n1`, 100%. In the case of `CCCCCCCCCC1=NC(C)(C)CN1C(C)(C)CO`, the growth is 81%.

For the compound `O=C1c2ccccc2C(=O)c2c1oc1ccc3ccccc3c21`, the growth was 75.9%. For `CCCCn1c(-c2ccc(F)cc2)nc2cc(OC)c(OC)cc2c1=O`, the growth is 40.2%. For the compound `CN1CCN(Cc2ccc(NC(=O)c3cncc(C#Cc4ccc(N)nc4)c3)cc2C(F)(F)F)CC1`, the growth was 1.97% (active). As to `c1ccc2c(Cc3csc4ccccc34)csc2c1`, the growth was 94.8%. On to `CC(=O)Nc1nonc1-c1nc2ccccc2n1Cc1ccc(C(C)(C)C)cc1`, for which the growth is 58%.

Regarding `C/C=C(\C)C(C(=O)NC1CCCCC1)N(C(=O)C1CCc2cc(F)ccc2O1)c1ccc([N+](=O)[O-])cc1` (stereo not given), the growth was 79.1%. With `CCOCC(O)(c1ccc(Cl)cc1)c1ccc(Cl)cc1`, the growth was 107%. For `c1ccc(C(CC2=NCCCN2)c2ccccc2)cc1`, the growth was 116%.

With `COc1ccc(/C(=C\c2ccc3c(c2)OCO3)C(=O)Nc2nc3ccccc3s2)cc1`, the growth was 94.5%.

Values taken from PubChem BioAssay (NCI).
